Assay results: PubChem BioAssay (NCI)
Compounds without any hit were thinned out: in the full panel of roughly 83,000, 20% have a hit.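 Note: values are percent growth. 100 is the growth of untreated cells, values between 100 and 0 indicate rising inhibition; between -100 and 0 indicates cell death.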 The source made the active and inactive calls. The calls were made as follows: active = growth percent below 10; inactive = the rest.

tested on: UACC-257 melanoma; experiment: NCI-60 one-dose screen, 48 h (100 = growth as untreated, 0 = no growth, -100 = all killed); conditions: 10 µM unless noted

Row | Compound | growth
1 | Cc1ccc(Cl)cc1Nc1nc(C(F)(F)F)ccc1C(=O)N/N=C/c1cccnc1 | 28.2% (inactive)
2 | Fc1ccc(-c2nn(-c3ccccc3)cc2-c2nc3ccccc3o2)cc1 | 102% (inactive)
3 | CCOC(=O)C(=Cc1cccc(Br)c1)C(=O)OCC | 35% (inactive)
4 | COc1cccc(NC(=O)Cn2cc(CN3CCN(c4ccnc5cc(Cl)ccc45)CC3)nn2)c1 | 102% (inactive)
5 | CCOC(=O)c1cc2c(=O)oc3ccccc3c2oc1=O | 105% (inactive)
6 | O=C(Nc1cc(Cl)ccc1O)c1ccc(Nc2ccnc(C(F)(F)F)c2)cc1 | 78% (inactive)
7 | C=C(C)[C@@H]1CC[C@]2(C(=O)O)CC[C@]3(C)[C@H](CC[C@@H]4[C@@]5(C)C[C@@H](Cc6cn(CCO[C@@H]7O[C@H](COC(C)=O)[C@H](OC(C)=O)[C@H](OC(C)=O)[C@H]7OC(C)=O)nn6)[C@H](O)C(C)(C)[C@@H]5CC[C@]43C)[C@@H]12 | 61.9% (inactive)
8 | CC(C)CCC[C@@H](C)[C@H]1CC[C@H]2[C@@H]3CC=C4C[C@@H](C(C(=O)O)C(=O)O)CC[C@]4(C)[C@H]3CC[C@]12C | -49.8% (active)
9 | O=S(=O)(Nc1ccc(Cl)cc1)c1ccc(-c2cnc(C3CC3)o2)cc1 | 56.1% (inactive)
10 | C#CCOc1ccc2ncnc(Nc3ccc(NC(=O)CCl)cc3)c2c1 | 38.8% (inactive)
11 | CCOC(=O)C1=C(NC)OCC1=O | 92.5% (inactive)
12 | COC(=O)c1c2c(c(C)[n+]([O-])c1C)C(=O)C=C(NCc1ccc(Br)cc1)C2=O | -80.6% (active)
13 | CCN(CC)CCOc1ccc(-c2c(-c3ccccc3)c(=O)oc3ccccc23)cc1 | 86.3% (inactive)
